The text below walks through data of PubChem BioAssay (Tox21).

“And” between values parts separate entries of the source, which are not always exact repeats. Identical values can stand only once. Values without a mark were called inactive. Records with an inconclusive call do not appear. The source made the active and inactive calls. Unless noted, calls come from the whole dose curve; as a rule, active = well fitted curve in the direction sought with a large enough effect in the repeat runs; inconclusive = weak or mixed curves; inactive = no such curve, though single readings can be large; an effect the other way counts as inactive or inconclusive.

Assay [1] deals with Estrogen receptor beta (Homo sapiens) (UniProt Q92731). The experiment in a line: qHTS assay to identify small molecule antagonists of the estrogen receptor beta (ER-beta) signaling pathway (AID 1259378; active = well fitted inhibition curve with a large enough effect in the signal ratio in the repeat runs, not every such curve was filed as active; the % refers to the signal ratio; note: potency is the fitted concentration of half-maximal effect). The essentials: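 ER-beta-UAS-bla HEK293T (GripTite) cells in 2% charcoal-stripped FBS medium were preincubated 6 hr at 37C, dosed with compound, then stimulated with 1 nM E2 (final) for 16 hr; beta-lactamase reporter read by B/G FRET fluorescence after 2 hr substrate loading.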
On the technique in general: In qHTS, concentration-response curves come from the screen itself.

Assay [2] can be described thus: qHTS assay to identify small molecule agonists of the androgen receptor (AR) signaling pathway in the presence of an antagonist - cell viability counter screen (AID 1259379).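 For activity change, negative = cytotoxicity: MDA-kb2 human breast cancer cells carrying an MMTV luciferase reporter; series mostly up to about 92 µM.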 Note: nearly all actives have a fitted effect of over 25% in size. Note: potency is the fitted concentration of half-maximal effect. The gist of the method:
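Viability counter screen: CellTiter-Fluor fluorescence, measured in the same wells as the luciferase read-out. MDA-kb2 cells, 3,000/well, with nilutamide at 3.0uM final and compounds at 15 concentrations, 16 hr at 37C, 0% CO2.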

Assay [3] is described as follows: qHTS assay to identify small molecule agonists of the estrogen receptor beta (ER-beta) signaling pathway - cell viability counter screen (AID 1259380). Note: nearly all actives have a fitted effect of over 30% in size. Note: potency is the fitted concentration of half-maximal effect. The essentials: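 Luminescence read-out (CellTiter-Glo, 30 min, room temp) taken in the same wells as the beta-lactamase reporter assay; ER-beta-UAS-bla HEK293T cells exposed to DMSO-dissolved compounds for 16 hr at 37C in 2% charcoal-stripped FBS medium.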

Assay [4] in a line: qHTS assay to identify small molecule antagonists of the estrogen receptor beta (ER-beta) signaling pathway - cell viability counter screen (AID 1259382). For activity change, negative = cytotoxicity: series mostly up to about 92 µM. Note: nearly all actives have a fitted effect of over 55% in size. Note: potency is the fitted concentration of half-maximal effect. The essentials: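 Luminescent ATP read-out (CellTiter-Glo, 30 min, RT) taken in the same wells as the bla reporter assay. HEK293T ER-beta-UAS-bla cells in 2% charcoal-stripped FBS were exposed to compounds with 1nM E2 for 16 hr at 37C.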

Assay [5] can be described thus: qHTS assay to identify small molecule agonists or antagonists of the thyroid stimulating hormone receptor (TSHR) signaling pathway - wild type cell line counter screen (AID 1259384; calls by dose curve). The essentials:
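Wild-type HEK293 cells were plated 18 h at 37 C/5% CO2, pin-dosed with compound plus Ro20-1724 medium, held 30 min at room temperature, then given cAMP-d2 and anti-cAMP-cryptate; fluorescence was read after 1 h. Fifteen concentrations, triplicate.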

The target in assay [6] is Thyrotropin receptor (Homo sapiens) (UniProt P16473). The experiment in a line: qHTS assay to identify small molecule antagonists of the thyroid stimulating hormone receptor (TSHR) signaling pathway (AID 1259385; calls by dose curve; note: nearly all actives have a fitted effect of over 20% in size). The essentials:
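TSHR-HEK293 cells were plated and held 18 h at 37C/5% CO2, then given compound plus Ro20-1724 and stimulated with TSH at 1.5 ng/mL final. After 30 min at room temperature, cAMP was detected with cAMP-d2/anti-cAMP-cryptate (1 h) by fluorescence.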

Assay [7] can be described thus: qHTS assay to identify small molecule agonists of the estrogen receptor alpha (ER-alpha) signaling pathway in the presence of an antagonist - cell viability counter screen (AID 1259386). For activity change, negative = cytotoxicity: series mostly up to about 92 µM.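 Note: cells exposed to compounds for 22 h at 37 °C before the viability read; nearly all actives have a fitted effect of over 30% in size.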 Note: potency is the fitted concentration of half-maximal effect. The gist of the method:
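Read-out: CellTiter-Fluor fluorescence after 1hr reagent incubation, measured in the same wells as the luciferase readout. VM7Luc4E2 cells were exposed to 15 compound concentrations with 10.0nM ICI-182,780 for 22hr at 37C.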

For assay [8], the target named is Progesterone receptor (Homo sapiens) (UniProt P06401). The experiment in a line: qHTS assay to identify small molecule agonists of the progesterone receptor (PR) signaling pathway (AID 1346784; calls by dose curve; note: nearly all actives have a fitted effect of over 30% in size). The gist of the method:
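Agonist qHTS: compounds pinned onto 3,000 PR-UAS-bla HEK 293T cells per well in charcoal-stripped serum medium, 16hr at 37C, then beta-lactamase activity measured by LiveBLAzer FRET fluorescence after 2 hours at room temperature.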

Assay [9] addresses Estrogen receptor (Homo sapiens) (UniProt P03372). The experiment in a line: qHTS assay to identify small molecule agonists of the estrogen receptor alpha (ER-alpha) signaling pathway in the presence of an antagonist (AID 1259383; calls by dose curve; note: top concentration of the series differs between compounds; nearly all actives have a fitted effect of over 15% in size). The gist of the method:
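Luciferase luminescence (ONE-Glo, 30min at room temperature) measured in VM7Luc4E2 cells after 22hr compound exposure at 15 concentrations, with 10.0nM ICI-182,780 final present; cells express endogenous ER-alpha and carry four EREs upstream of luciferase.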
% is set by controls: 0 for no effect and ±100 for the full control effect.

Estrogen receptor (Homo sapiens), sequence (P03372 whole entry, looked up): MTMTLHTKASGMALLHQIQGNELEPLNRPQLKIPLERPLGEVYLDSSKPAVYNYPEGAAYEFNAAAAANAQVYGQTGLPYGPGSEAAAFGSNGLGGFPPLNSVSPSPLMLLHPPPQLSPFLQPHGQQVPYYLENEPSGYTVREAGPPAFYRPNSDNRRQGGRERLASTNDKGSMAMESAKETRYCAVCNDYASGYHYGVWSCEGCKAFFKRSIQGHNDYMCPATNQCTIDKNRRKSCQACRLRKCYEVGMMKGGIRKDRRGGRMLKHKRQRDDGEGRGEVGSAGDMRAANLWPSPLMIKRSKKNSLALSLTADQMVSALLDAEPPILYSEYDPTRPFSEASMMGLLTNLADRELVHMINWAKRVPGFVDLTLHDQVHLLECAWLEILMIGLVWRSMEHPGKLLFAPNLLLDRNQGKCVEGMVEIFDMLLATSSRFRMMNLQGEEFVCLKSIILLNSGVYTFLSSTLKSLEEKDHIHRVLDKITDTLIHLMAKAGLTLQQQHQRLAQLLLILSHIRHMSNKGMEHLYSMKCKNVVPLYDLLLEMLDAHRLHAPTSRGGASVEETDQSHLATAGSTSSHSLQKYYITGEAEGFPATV
Estrogen receptor beta (Homo sapiens), sequence (Q92731 whole entry, looked up): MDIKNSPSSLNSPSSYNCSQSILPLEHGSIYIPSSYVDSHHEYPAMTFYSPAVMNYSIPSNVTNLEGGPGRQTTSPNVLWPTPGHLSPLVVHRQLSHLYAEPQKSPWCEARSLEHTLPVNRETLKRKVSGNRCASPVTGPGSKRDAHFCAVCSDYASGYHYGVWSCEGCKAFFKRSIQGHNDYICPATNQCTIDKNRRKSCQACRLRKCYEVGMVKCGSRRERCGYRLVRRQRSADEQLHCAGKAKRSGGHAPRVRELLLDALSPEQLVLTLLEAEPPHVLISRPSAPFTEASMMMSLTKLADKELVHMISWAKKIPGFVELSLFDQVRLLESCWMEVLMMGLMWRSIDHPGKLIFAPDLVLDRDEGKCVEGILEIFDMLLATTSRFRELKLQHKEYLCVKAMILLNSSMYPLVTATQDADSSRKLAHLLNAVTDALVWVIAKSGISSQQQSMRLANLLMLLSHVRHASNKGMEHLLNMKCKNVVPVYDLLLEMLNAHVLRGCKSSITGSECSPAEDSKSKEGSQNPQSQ
Thyrotropin receptor (Homo sapiens), sequence (P16473 whole entry, looked up): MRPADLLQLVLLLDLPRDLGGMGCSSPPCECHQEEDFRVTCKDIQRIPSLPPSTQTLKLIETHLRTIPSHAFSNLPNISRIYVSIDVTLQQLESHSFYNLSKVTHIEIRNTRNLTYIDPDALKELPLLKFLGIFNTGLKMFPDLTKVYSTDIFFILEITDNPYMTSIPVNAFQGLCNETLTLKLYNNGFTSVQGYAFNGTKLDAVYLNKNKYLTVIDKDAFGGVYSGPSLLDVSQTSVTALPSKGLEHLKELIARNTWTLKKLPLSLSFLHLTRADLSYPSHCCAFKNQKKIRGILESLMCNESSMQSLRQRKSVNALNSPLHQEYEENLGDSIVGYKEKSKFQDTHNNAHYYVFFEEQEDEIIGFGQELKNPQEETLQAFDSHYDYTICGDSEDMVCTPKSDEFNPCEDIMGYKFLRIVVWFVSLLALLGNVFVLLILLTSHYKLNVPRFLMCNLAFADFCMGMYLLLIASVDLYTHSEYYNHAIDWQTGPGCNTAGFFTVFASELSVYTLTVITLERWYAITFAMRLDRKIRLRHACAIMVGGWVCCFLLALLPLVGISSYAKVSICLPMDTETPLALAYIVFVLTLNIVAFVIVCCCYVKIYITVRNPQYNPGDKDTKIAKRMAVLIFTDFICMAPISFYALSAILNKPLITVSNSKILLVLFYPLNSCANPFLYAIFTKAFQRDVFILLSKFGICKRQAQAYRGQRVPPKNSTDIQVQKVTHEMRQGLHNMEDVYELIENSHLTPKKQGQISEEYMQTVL
Progesterone receptor (Homo sapiens), sequence (P06401 whole entry, looked up): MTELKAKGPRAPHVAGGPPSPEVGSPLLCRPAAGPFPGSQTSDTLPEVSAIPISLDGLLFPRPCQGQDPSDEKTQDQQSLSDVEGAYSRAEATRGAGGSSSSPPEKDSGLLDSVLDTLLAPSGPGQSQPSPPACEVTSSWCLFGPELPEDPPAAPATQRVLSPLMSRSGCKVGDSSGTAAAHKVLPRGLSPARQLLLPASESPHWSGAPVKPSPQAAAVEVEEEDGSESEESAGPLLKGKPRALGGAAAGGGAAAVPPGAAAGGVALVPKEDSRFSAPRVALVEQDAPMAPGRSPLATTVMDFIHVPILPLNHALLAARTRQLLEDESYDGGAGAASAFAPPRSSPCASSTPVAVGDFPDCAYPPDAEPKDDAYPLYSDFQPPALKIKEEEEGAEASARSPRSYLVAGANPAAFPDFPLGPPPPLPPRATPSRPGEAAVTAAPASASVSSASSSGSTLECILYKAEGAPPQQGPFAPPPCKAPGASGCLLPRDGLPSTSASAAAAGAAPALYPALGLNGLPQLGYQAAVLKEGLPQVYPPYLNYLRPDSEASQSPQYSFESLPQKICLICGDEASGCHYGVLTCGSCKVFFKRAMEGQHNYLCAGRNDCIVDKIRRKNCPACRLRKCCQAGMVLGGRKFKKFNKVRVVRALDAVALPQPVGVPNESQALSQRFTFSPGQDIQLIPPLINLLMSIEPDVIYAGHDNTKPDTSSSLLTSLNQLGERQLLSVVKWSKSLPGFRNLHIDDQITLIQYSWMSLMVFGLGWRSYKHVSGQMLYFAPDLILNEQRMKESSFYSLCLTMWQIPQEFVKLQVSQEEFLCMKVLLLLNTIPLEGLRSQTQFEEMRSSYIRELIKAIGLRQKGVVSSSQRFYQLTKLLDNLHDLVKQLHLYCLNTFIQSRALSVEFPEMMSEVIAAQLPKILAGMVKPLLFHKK

As to `CCCCCCCCCC(=O)N(C)C`, the Potency result in assay [1], in assay [2], in [3], in assay [4], in assay [6] and in assay [7] was “inactive” throughout. In addition, the outcome in assay [5] and in assay [8] was inactive.

Regarding `Cc1cc(=O)[nH]c(=O)[nH]1`, the Potency result in assay [1], in [2], in assay [3], in [4], in assay [6] and in [7] was “inactive” each time. In addition, the call in assay [5] and in assay [8] was inactive.

As for `O=C1OC(=O)c2cccc3cccc1c23`, the Potency entry in [1], in assay [2], in [3], in assay [4], in [9] and in assay [6] was “inactive” throughout. Also, the Potency result in [7] was “inactive”. The outcome in assay [5] and in assay [8] was inactive.

On to `C=CC(=O)OCCN(CC)CC`, for which the Potency entry in assay [1], in assay [2], in [3], in [4], in assay [9] and in assay [6] was “inactive” throughout. Also, the Potency entry in assay [7] is “inactive”. Moreover, the molecule was classed as inactive in assay [5] and in assay [8].

Regarding `COC(=O)CC#N`, the Potency entry in assay [1], in [2], in assay [3], in [4], in [6] and in assay [7] was “inactive” in each case. The call in assay [5] and in [8] was inactive.

Turning to `CC1=CCC(=O)O1`, the Potency entry in assay [1], in assay [2], in assay [3], in assay [4], in assay [6] and in [7] was “inactive” each time. Moreover, the outcome in [5] and in [8] was inactive.

With `COC(=O)NCCC[Si](OC)(OC)OC`, the Potency result in assay [1], in assay [2], in assay [3], in assay [4], in assay [6] and in [7] was “inactive” each time. In addition, the call in assay [5] and in assay [8] was inactive.

Regarding `CS(C)(=O)=O`, the Potency result in [1], in assay [2], in assay [3], in assay [4], in assay [9] and in assay [6] was “inactive” each time. For the same molecule, in assay [7], the Potency entry was “inactive”. Besides, the molecule was classed as inactive in assay [5] and in assay [8].

For the molecule `CC(C)C(=O)OCc1ccccc1`, the Potency entry in assay [1], in assay [2], in [3], in assay [4], in assay [9] and in assay [6] was “inactive” each time. Also, the Potency entry in assay [7] was “inactive”. Further, the call in assay [5] and in assay [8] was inactive.

With `O=C1NC2CCCCN2C12CCN(CCCN1c3ccccc3CCc3ccc(Cl)cc31)CC2` (configuration not stated), the Potency in [1] was 23.7 µM (active); in [2], 26.6 µM (active); in [3], 26.6 µM (active); in assay [4] it was 26.6 µM (active); in assay [7], 29.8 µM (active). Further, in assay [9], the Potency result is “inactive”. Also, the molecule was called inactive in assay [5] and in assay [8].

Regarding `Cn1cnc2ncnc(N)c21`, the Potency result in assay [1], in assay [2], in assay [3], in assay [4], in assay [9] and in assay [6] was “inactive” each time. In assay [7], the Potency entry was “inactive”. Further, the molecule was called inactive in [5] and in assay [8].

Regarding `COC(=O)CC(C)CCC=C(C)C` (configuration not stated), the Potency entry in assay [1], in [2], in assay [3], in assay [4], in [9] and in [7] was “inactive” each time. In addition, the result in assay [8] was inactive.

Consider `CC(C)=C1CC[C@@H](C)CC1=O`, for which the Potency entry in assay [1], in [2], in assay [3], in assay [4], in [9] and in assay [6] was “inactive” in each case. The Potency entry in assay [7] was “inactive”. Further, the call in assay [5] and in assay [8] was inactive.

On to `O=C(O)CC(=O)O`, for which the Potency entry in [1], in assay [2], in [3], in assay [4], in assay [6] and in [7] was “inactive” each time. Moreover, the outcome in [5] and in assay [8] was inactive.

Turning to `C=CC(=C)CC/C=C(\C)CCC=C(C)C`, the activity, negative = inhibition in assay [1] is -20.6% [at 19 µM]. The activity change, negative = cytotoxicity in assay [2] was 1.35% [at 19 µM]; in assay [3], -10.3% [at 19 µM]; in assay [4], -3.14% [at 19 µM]; in assay [7], -2.45% [at 19 µM]. Further, the activation in [9] is 1.51% [at 19 µM]; in [8], 0.395% [at 19 µM]. For the same molecule, the cAMP activity change in [5] was 3.85% [at 18.9 µM]. Also, in [6], the activity change, negative = inhibition was 0.374% [at 19 µM].

Turning to `CN(C)CCN1CCOCC1`, the Potency entry in [1], in assay [2], in assay [3], in [4], in [6] and in assay [7] was “inactive” in each case. Besides, the call in [5] and in [8] was inactive.

Regarding `O=C1OC(=O)c2ccc3c4c(ccc1c24)C(=O)OC3=O`, the Potency entry in assay [1], in assay [2], in [3], in assay [4], in [9] and in [6] was “inactive” each time. Besides, the Potency entry in [7] is “inactive”. For the same molecule, the molecule was classed as inactive in assay [5] and in [8].

As to `C=C(C)C(=O)OCCC[Si](Cl)(Cl)Cl`, the Potency entry in assay [1], in [2], in [3], in assay [4], in assay [6] and in assay [7] was “inactive” each time. Also, the molecule was classed as inactive in [5] and in assay [8].

Regarding `Oc1ccc(-c2ccccc2)c(Cl)c1`, the Potency in assay [1] was 21.7 µM (active); in assay [3], 27.3 µM (active). Also, the Potency result in assay [2], in [4], in [9], in assay [6] and in assay [7] was “inactive” each time. Moreover, the call in assay [5] and in [8] was inactive.

Consider `CC1(C)C(=O)N(CO)C(=O)N1CO`, for which the Potency result in assay [1], in assay [2], in assay [3], in [4], in assay [9] and in [6] was “inactive” in each case. Also, the Potency result in assay [7] was “inactive”. The molecule was called inactive in [5] and in assay [8].

Turning to `C/C=C/c1ccc(OC)c(OC)c1`, the Potency entry in [1], in [2], in assay [3], in assay [4], in [6] and in assay [7] was “inactive” throughout. For the same molecule, the call in assay [5] was inactive.

Regarding `O=C(O)CCCCCCC(=O)O`, the Potency entry in [1], in [2], in assay [3], in assay [4], in assay [6] and in [7] was “inactive” in each case. Besides, the molecule was called inactive in [5] and in [8].

As for `CCCCCCCC/C=C/CCCOC(C)=O`, the Potency entry in assay [1], in assay [2], in assay [3], in assay [4], in [9] and in assay [6] was “inactive” each time. Also, the Potency result in [7] was “inactive”. The molecule was classed as inactive in [5] and in assay [8].

In the case of `CCCCCCCC(C)=O`, the Potency entry in [1], in assay [2], in [3], in [4], in [6] and in assay [7] was “inactive” each time. Also, the molecule was classed as inactive in assay [5] and in assay [8].

As for `CCCCC(CC)COC(=O)c1ccc(O)cc1` (configuration not stated), the Potency in assay [1] was 21.6 µM (active) and 21.7 µM (active); in [3], 61.1 µM (active); in assay [4], 68.6 µM (active). Besides, the Potency entry in assay [2] and in assay [6] was “inactive” throughout. Besides, the outcome in assay [5] and in [8] was inactive.

Turning to `COC(=O)[C@]1(C)CCC[C@@]2(C)[C@H]1CC=C1C=C(C(C)C)CC[C@@H]12`, the Potency entry in assay [1], in assay [2], in [4], in [6] and in assay [7] was “inactive” in each case. Moreover, the Potency in assay [3] is 68.6 µM (active). For the same molecule, the result in assay [5] and in assay [8] was inactive.

Turning to `C=C(c1ccc(C(=O)O)cc1)c1cc2c(cc1C)C(C)(C)CCC2(C)C`, the Potency was 8.41 µM (active) in assay [1]; 34.4 µM (active) and 33.5 µM (active) in [3]; 34.4 µM (active) and 29.8 µM (active) in [4]. Moreover, the Potency entry in [2], in assay [9] and in assay [7] was “inactive” in each case.
